# Assay results taken from PubChem BioAssay (NCI).
# About 83,000 compounds went through this panel and 20% of them were active in at least one assay; those are over-represented in the sample as a whole.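 48-hour exposure, single concentration, 96-well plates; percent growth endpoint where 0 means no net growth. Active: below 10.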 A number with no mark means an inactive call. Calls of active or inactive are those of the source.
# Columns and labels:
# Experiment in all cases: NCI-60 one-dose screen, 48 h (100 = growth as untreated, 0 = no growth, -100 = all killed)
# Conditions in all cases: 10 µM unless noted
# NCI-H23 lung = test system: NCI-H23 lung
# NCI-H226 lung = test system: NCI-H226 lung
# NCI-H322M lung = test system: NCI-H322M lung
# HOP-62 NSCLC = test system: HOP-62 NSCLC
# NCI-H460 lung = test system: NCI-H460 lung
# NCI-H522 lung = test system: NCI-H522 lung
# A549/ATCC NSCLC = test system: A549/ATCC NSCLC
# 786-0 renal = test system: 786-0 renal
# COLO 205 colon = test system: COLO 205 colon
# DU-145 prostate = test system: DU-145 prostate
# K-562 leukemia = test system: K-562 leukemia
# MALME-3M melanoma = test system: MALME-3M melanoma
# MDA-MB-231 breast = test system: MDA-MB-231 breast
# RXF 393 renal = test system: RXF 393 renal
# SF-268 CNS = test system: SF-268 CNS
# SF-295 CNS = test system: SF-295 CNS
# SF-539 CNS = test system: SF-539 CNS
# UACC-257 melanoma = test system: UACC-257 melanoma
# M14 melanoma = test system: M14 melanoma
SMILES,growth (NCI-H23 lung) [%],growth (NCI-H226 lung) [%],growth (NCI-H322M lung) [%],growth (HOP-62 NSCLC) [%],growth (NCI-H460 lung),growth (NCI-H522 lung),growth (A549/ATCC NSCLC),growth (786-0 renal),growth (COLO 205 colon),growth (DU-145 prostate),growth (K-562 leukemia),growth (MALME-3M melanoma) [%],growth (MDA-MB-231 breast) [%],growth (RXF 393 renal),growth (SF-268 CNS) [%],growth (SF-295 CNS),growth (SF-539 CNS),growth (UACC-257 melanoma),growth (M14 melanoma)
O=[N+]([O-])c1ccc(N/N=C/c2ccccc2O)nc1,33.9,83.3,39.6,32.7,15%,9.71% (active),31.4%,21.8%,14.6%,48.7%,21.9%,78.5,52.3,38.1%,40.1,35.2%,42.9%,32%,29.5%
COc1cc2ncnc(Nc3ccc(S(=O)(=O)Nc4nccs4)cc3)c2cc1OCCCN1CCOCC1,104,99.7,102,93.3,105%,88.6%,103%,108%,103%,110%,106%,99.8,99.2,111%,98.3,108%,98.6%,101%,107%
CCN1C(=O)N(CC)C2C1N=C(SC)N2/N=C/C=C/c1ccccc1OC (centres undefined),21.9,34.8,31.7,25.2,6.18% (active),-32.8% (active),17.7%,14.5%,-48.9% (active),5.61% (active),6.68% (active),31.9,21.2,11%,23.5,10.6%,-4.87% (active),55.3%,4.55% (active)
Cc1cc(N)cc(C)c1-c1c(Br)cc(N)cc1Br,50.9,69.2,18.8,25.1,17.4%,-9.5% (active),25.2%,26.7%,11.9%,28.6%,8.58% (active),14,42.6,-22.9% (active),41.4,-14% (active),15.3%,62%,10.8%
Nc1nc(NC2CC2)cc(-c2cccc(Cl)c2Cl)n1,71.7,92.3,101,47.1,27.6%,3.95% (active),32.6%,69.2%,44.1%,78.3%,18.9%,64.4,66.8,73.3%,67.6,55.7%,55.7%,49.8%,18.3%
O=C(Nc1ccc(-n2ccc3c(NC(=O)c4ccccc4)nccc32)cc1)c1ccc(N2CCOCC2)c(C(F)(F)F)c1,37.4,43.1,48.6,21.1,3.48% (active),29.9%,6.91% (active),-26.3% (active),16.6%,38.9%,17.4%,55.5,52.5,-66.5% (active),37,-7.34% (active),22.6%,55%,29.1%
CC(C)(C)c1ccc(OC(=O)Nc2ccccc2)cc1,103,106,94.4,111,111%,100%,99.3%,83.8%,119%,107%,88%,96.6,109,118%,96,103%,90.5%,99.5%,96.5%
O=C1C=CN2C(=O)CC=CC2[C@@H]1O (some centres undefined),103,113,116,112,121%,113%,108%,110%,123%,118%,109%,133,122,118%,111,116%,104%,108%,104%
CNCCCn1c2c(c3ccc(Cl)cc3c1=O)C(=O)c1cc(OC)cnc1-2,34,43,61.8,17.6,-77.3% (active),10.1%,-88.5% (active),-85.1% (active),51.9%,-85.2% (active),-66% (active),72.8,77.3,61.2%,34.7,14.6%,29.1%,56.9%,36%
CCCCCCCCCCCCCCCCCC1=NCCN1CCO,77.1,106,88.4,81,18.7%,80.8%,64.2%,75.6%,84.8%,78.7%,64.6%,129,58.8,87.9%,78.4,90%,78.4%,84.4%,84.1%
FC(F)(F)c1nn[nH]n1,96.6,94.8,111,125,117%,102%,94.1%,107%,122%,99.5%,113%,100,116,104%,94.5,106%,106%,110%,112%
O=c1c2cc(Cl)ccc2oc2ccc(OCCCCCN3CCCCC3)cc12,75.1,86.7,89.7,88.9,10.2%,36.2%,32.3%,35.4%,10.6%,74.6%,2.44% (active),74.9,46.1,60.9%,73.1,75.5%,58.3%,-26.2% (active),-67.4% (active)
CC(=O)c1ccc(N2C(=O)c3ccc(Oc4ccccc4)cc3C2=O)cc1,101,98.8,106,99.9,105%,93.1%,109%,108%,116%,103%,119%,106,113,112%,100,81.1%,107%,118%,98.8%
COc1cc([N+](=O)[O-])cc(OC)c1OC,107,112,109,110,109%,83.8%,110%,104%,127%,115%,101%,97.8,112,124%,110,110%,114%,114%,108%
C/C(=N\Nc1ccc([N+](=O)[O-])cn1)c1ccc(N)cc1,109,109,120,109,110%,85.8%,96.1%,99.7%,104%,116%,13.8%,133,88.9,132%,94.4,128%,93.7%,105%,106%
COc1cnc2c(c1)C(=O)c1c-2n(CCCN2CCN(C)CC2)c(=O)c2cc(Cl)ccc12,47.9,30.4,49.3,20.5,6.14% (active),11.7%,37.7%,21.3%,31.3%,33.1%,-76.1% (active),75.4,48.6,46.9%,35.7,35.5%,14.7%,14.1%,-54.4% (active)
